Here are results for 29 compounds from ChEMBL document CHEMBL1157539, “Thousands of chemical starting points for antimalarial lead identification” (Nature, 2010).

Common to all, as to format: functional
Assay [1] concerns Plasmodium falciparum. Description: GSK_TCMDC: Inhibition of Plasmodium falciparum 3D7 in whole red blood cells, using parasite LDH activity as an index of growth. Test compounds present at 2uM.
Assay [2] concerns Plasmodium falciparum. As to the kind of experiment: GSK_TCMDC: Inhibition of Plasmodium falciparum Dd2 in whole red blood cells, using parasite LDH activity as an index of growth. Test compounds present at 2uM.
The next assay deals with HepG2. As to the kind of experiment: GSK_TCMDC: Percent inhibition of human HepG2 cell line. Test compounds present at 10uM.

As for `Cl.Oc1ccc(Nc2nc(NCC3CCCO3)c3ccccc3n2)cc1` (configuration not stated), the Inhibition in the assay on Plasmodium falciparum [1] worked out at 100%; in the assay with Plasmodium falciparum [2], 57%; in the assay on HepG2, 7%.
In the same order, the values of `CC1(C)CN2CCCC2c2cc(NC(=O)/C=C/c3ccccc3Cl)ccc21.Cl` (configuration not stated) are 88%, 76% and 20%.
Taken in the same sequence, the figures for `CCCCN(C(=O)c1ccccc1C)c1nnc(-c2ccccc2C)s1` were 92%, 94% and 10%.
In the same order, the values of `Cc1cccc(-c2nc3cc(NC(=O)c4ccc([N+](=O)[O-])o4)ccc3o2)c1` are 94%, 73% and 8%.
As for `COc1ccc(CCNCCCCCCNCCc2ccc(Cl)cc2)c(Cl)c1OC.Cl`, the Inhibition in the assay with Plasmodium falciparum [1] stood at 100%; in the assay on Plasmodium falciparum [2] it was 4%; in the assay with HepG2, 88%.
Taken in the same sequence, the figures for `Cc1nnsc1C(=O)Nc1cccc(-c2cccc(-c3nc4cccc(C)c4[nH]3)c2)c1` were 99%, 80% and 22%.
In the same order, the values of `Cc1cccc(C)c1CNc1nc(N2CCOCC2)cc2c(C)c(C)[nH]c12.Cl` are 92%, 64% and 51%.
Taken in the same sequence, the figures for `COC(=O)c1ccccc1N1CCN(CCCCNC(=O)c2ccc(NC(=O)c3cc(Cl)cc(Cl)c3)cc2)CC1` were 100%, 42% and 20%.
In the case of `O=C(/C=C/c1ccc(Cl)c(Cl)c1)NCCCCCN1CCCN(C(=O)Nc2cccc(F)c2)CC1`, the Inhibition in the assay with Plasmodium falciparum [1] is 97%; with Plasmodium falciparum [2], 4%; with HepG2, 20%.
In the same order, the values of `O=C(/C=C/c1ccccc1Cl)Nc1ccc(Br)c(OCCN2CCCCC2)c1.O=C(O)C(=O)O` are 99%, 25% and 11%.
Taken in the same sequence, the figures for `Cl.O=C(OCC1CCN(Cc2ccccc2)C1)c1ccc(Cl)cc1` (configuration not stated) were 100%, 4% and 0%.
Regarding `CCCN1CCN(c2cc(NCC)c3c4c(onc24)-c2ccccc2C3=O)CC1`, the Inhibition in the assay on Plasmodium falciparum [1] amounted to 96%; with Plasmodium falciparum [2], 11%; with HepG2, 4%.
In the same order, the values of `COc1cccc(OC)c1CN1CCC(N(C)CCCCCCCCCN2CCC(OC(=O)Nc3ccccc3-c3ccccc3)CC2)CC1` are 98%, 98% and 100%.
Taken in the same sequence, the figures for `COc1cc(Nc2ccnc3cc(-c4ccncc4)ccc23)cc(OC)c1OC.Cl` were 89%, 39% and 9%.
Taken in the same sequence, the figures for `CS(=O)(=O)c1ccc(-c2cc(C(F)(F)F)nc(N[C@@H]3CCCC[C@H]3OCc3ccccc3)n2)cc1` were 100%, 99% and 8%.
As to `CCOC(=O)c1c(C)noc1Nc1cccc(C)c1C`, the figures for the Inhibition in the assay with Plasmodium falciparum [1], in the assay on Plasmodium falciparum [2] and in the assay with HepG2 were 98%, 0% and 8%, respectively.
For `CC(C)N1CCC(N(Cc2ccc(-c3ccc(Cl)cc3)cc2)C(=O)Cn2c(CCc3cccc(F)c3F)nc(=O)c3ccccc32)CC1.O=C(O)C(O)C(O)C(=O)O`, the Inhibition was 86% with Plasmodium falciparum [1], 70% in the assay with Plasmodium falciparum [2] and 61% in the assay on HepG2.
In the case of `c1ccc2[nH]c(-c3ccc(-c4ccc(CN5CCN(c6ccncc6)CC5)cc4)s3)nc2c1`, the Inhibition in the assay with Plasmodium falciparum [1] was 100%; in the assay on Plasmodium falciparum [2], 100%; with HepG2 it was 25%.
`COc1ccc2[nH]c(C)cc(=NN=Cc3ccncc3)c2c1`: the figures for the Inhibition with Plasmodium falciparum [1], with Plasmodium falciparum [2] and in the assay on HepG2 were 100%, 68% and 6%, respectively.
Taken in the same sequence, the figures for `O=C(CCCCCNC(=O)c1ccc(O)c(-c2ccc(Cl)c(Cl)c2)c1)NCCN1CCCC1` were 90%, 2% and 0%.
In the same order, the values of `Cc1c(-c2cccc(CNCCc3ccc(Cl)cc3)c2)cnc(N)c1C.Cl` are 87%, 30% and 9%.
With `Br.N=C1N=C(N)NC2(CCCCC2)N1OCCOc1ccc(Cc2ccccc2)cc1`, the results for the Inhibition with Plasmodium falciparum [1], in the assay with Plasmodium falciparum [2] and in the assay on HepG2 were 86%, 22% and 34%, respectively.
In the same order, the values of `COc1cccc(OC)c1C(=O)N1CCC2(CC1)C(=O)N(CC(=O)NC1CCCCC1)CN2c1ccccc1` are 92%, 91% and 16%.
On to `COc1cc(Nc2nccc(N3CCC(NC(=O)Nc4cccc(C(C)=O)c4)C3)n2)cc(OC)c1OC` (configuration not stated), for which the Inhibition with Plasmodium falciparum [1] is on record as 91%; in the assay with Plasmodium falciparum [2] it was 34%; in the assay with HepG2, 8%.
In the same order, the values of `CCCC(C)Nc1nc(C)cc(N[C@@H](Cc2ccccc2)C(=O)NCc2cccc(F)c2)n1.O=C(O)C(F)(F)F` (some centres not stated) are 100%, 75% and 9%.
For `CCNC[C@H]1CCCN1CCOc1ccc(-n2cnc3cc(-c4ccc(Cl)cc4)sc3c2=O)cc1OC.O=C(O)C(F)(F)F`, the values for the Inhibition in the assay on Plasmodium falciparum [1], in the assay with Plasmodium falciparum [2] and in the assay on HepG2 were 97%, 39% and 53%, respectively.
Taken in the same sequence, the figures for `O=C(NCc1cccc(C(F)(F)F)c1)[C@@H]1CCCN1C(=O)c1ccc(O)c(-c2ccc(Cl)c(Cl)c2)c1` were 99%, 97% and 0%.
Consider `O=C(c1ccc(O)c(-c2cc(Cl)cc(Cl)c2)c1)N1CCCC1`, for which the Inhibition in the assay with Plasmodium falciparum [1] is listed as 90%; with Plasmodium falciparum [2], 57%; in the assay with HepG2 it was 3%.
In the same order, the values of `Cc1ccc(NC(C)C(=O)Nc2ccc(C#N)cc2)cc1S(=O)(=O)N1CCCCC1` (configuration not stated) are 92%, 92% and 11%.

As a reminder, the Inhibition is the change of the read-out against control, counted positive when it falls. Read a high Inhibition as a response far below the control.
